From PubChem BioAssay (Tox21) come the findings set out here.

SMILES strings stand for the structures. Activity calls are given as the source filed them. Calls follow the shape of the dose curve; as a rule, active = well fitted curve in the direction sought with a large enough effect in the repeat runs; inconclusive = weak or mixed curves; inactive = flat fitted curve, though single readings scatter.

A short description of the assay: qHTS assay to test for compound auto fluorescence at 535 nm (green) in HepG2 cells (AID 720675). The settings on record: green autofluorescence 485/535 nm, 1 h; series mostly up to 91.3 µM. An excerpt: National Center for Advancing Translational Sciences [NCATS]
NIH Chemical Genomics Center [NCGC]
U.S. Environmental Protection Agency [EPA]
National Institutes of Environmental Health Sciences [NIEHS]
National Toxicology Program [NTP]
U.S. Food and Drug Administration [FDA]
Compound auto fluorescence often interferes with screening of the compound library against various biological targets and signaling pathways. Some of these compounds may have fluorophoric properties. Such properties may interfere with the assay outputs resulting in false positives and/or negatives. To decrease such complications and ensure the compound activities are relevant in terms of biological response, the Tox21 10K compound library was screened for auto fluorescence.
From the fluorophores used as reporter signals in our screening assays, the auto fluorescence equivalencies of compounds against three fluorophores have been evaluated: Triamterene, Fluorescein and Rose Bengal sodium for blue, green and red fluorescence, respectively. The fluorescence intensities were measured using Excitation/Emission wavelengths at 405/460nm, 485/535nm and 540/590nm for blue, green and red labels, respectively. This assay includes the green fluorescence data.
Tox21 Assay Protocol Summary:
2,000 HepG2 cells in 5 uL of culture medium (MEM containing 10% FBS) per well were dispensed into black wall/clear bottom 1536-well plates using a Multidrop Combi Dispenser (ThermoFisher Scientific, Waltham, MA). The assay plates were incubated overnight at 37 C to allow cell attachment to the well bottom, followed by the transfer of 23 nL compound or DMSO vehicle by a pintool work station (Kalypsys , San Diego, CA). After the assay plates were incubated for 1 hr at 37 C and 5% CO2, fluorescence intensities in the assay plates were measured by an Envision (PerkinElmer, Shelton, CT) plate reader using three labels for measuring blue, green and red fluorescence at […] 460, 535 and 590 nm respectively.
(In general: Quantitative high-throughput screening tests each substance at several concentrations.)
On to `Clc1cccc2ccccc12`, for which the compound was called inactive.
The same measure for `CCC(Cl)CCl` (stereo not given): “inactive”; for `C#CCOC(C(=O)OCCN(C)C)(c1ccccc1)c1ccccc1`: “inactive”.
The same measure for `O=C(NCc1cccnc1)Nc1ccc([N+](=O)[O-])cc1`: “inactive”.
In the case of `Clc1cc(C(Cl)(Cl)Cl)cnc1Cl`, the call was inactive.
`C=CCCl`: the result was inactive.
Take `O=S(=O)(Cl)c1ccccc1`: the compound was called inactive.
Turning to `[O-][Cl+]O`, the result was inactive.
On to `CC(=O)C(C)(C)C`, for which the outcome was inactive.
Under `c1ccc(CN2CCNCC2)cc1` stands “inactive”; under `CCC(Br)(CC)C(=O)NC(N)=O`, “inactive”; under `O=C=Nc1ccc(Cl)cc1`, “inactive”.
Regarding `Oc1ccc(Cl)c(Cl)c1Cl`, the call was inactive.
Under `O=C(NC(=O)c1c(F)cccc1F)Nc1cc(Cl)c(Oc2ncc(C(F)(F)F)cc2Cl)c(Cl)c1` stands “inactive”; under `O=Cc1ccc(Cl)cc1Cl`, “inactive”.
Regarding `CCCCC(CC)COP(=O)(Oc1ccccc1)Oc1ccccc1` (stereo not given), the compound was classed as inactive.
As to `CC(=O)NC1CCSC1=O` (stereo not given), the call was inactive.
In the case of `CC1C(=O)C[C@]2(C(C)C)C[C@H]12` (stereo not given in full), the outcome was inactive.
On to `C=CC(=O)OC`, for which the result was inactive.
In the case of `CC(Cl)C(C)Cl` (stereo not given), the call was inactive.
As to `C=CCOC(C)=O`, the call was inactive.
The same measure for `O=C(O)CC(Cl)C(=O)O` (stereo not given): “inactive”; for `O=[Se]=O`: “inactive”.
Under `CNP(=O)(OC)Oc1ccc(C(C)(C)C)cc1Cl` (stereo not given) stands “inactive”; under `ClC=C(Cl)Cl`, “inactive”; under `CC(C)(C)C(O)C(Oc1ccc(Cl)cc1)n1cncn1` (stereo not given), “inactive”.
Under `CC(C)N(C(=O)COc1nnc(C(F)(F)F)s1)c1ccc(F)cc1` stands “inactive”; under `CCOC(=O)CBr`, “inactive”.
For the compound `CCCCN=C=O`, the outcome was inactive.
Under `ClCCCCBr` stands “inactive”.
Consider `CCOC(=O)COc1cc(-c2nn(C)c(OC(F)F)c2Cl)c(F)cc1Cl`, for which the call was inactive.
For the compound `c1ccc(C2CC2)c(OCC2=NCCN2)c1`, the compound was called inactive.
Under `CCC(C)(NC(=O)c1cc(Cl)c(C)c(Cl)c1)C(=O)CCl` (stereo not given) stands “inactive”; under `N#Cc1cc(I)c(O)c(I)c1`, “inactive”; under `CC1(C)CCC(Cc2ccc(Cl)cc2)C1(O)Cn1cncn1` (stereo not given), “inactive”.
With `O=NN1CCNCC1`, the outcome was inactive.
The same measure for `N#C/C(N)=C(/N)C#N`: “inactive”.
Under `CC(C)(C)c1cc([N+](=O)[O-])cc([N+](=O)[O-])c1O` stands “inactive”; under `CS/C(C)=N/OC(=O)N(C)SN(C)C(=O)O/N=C(\C)SC`, “inactive”; under `II`, “inactive”.
